Each structure is given as a SMILES string. The panel holds about 79,000 compounds, 15% with a hit somewhere; the sample as a whole holds those more often. Values without a mark were called inactive. Active and inactive are the calls of the source. Rule as the data show it: active = growth inhibition above about 70%; inactive = the rest.

The record followed here is PubChem BioAssay (NCI).

A short description of assay [1]: NCI Yeast Anticancer Drug Screen. Data for the rad50 strain (AID 155).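 Also: 0% = growth of vehicle-only cultures of the same strain.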 As to conditions: S. cerevisiae rad50 strain growth inhibition; at 50.0 µM; hits give high values. The procedure, abridged: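 Cells are treated with compound, grown, and their growth is then scored against vehicle-only cultures of the same repair-deficient yeast strain.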
Assay [2] in a line: NCI Yeast Anticancer Drug Screen. Data for the mec2-1 strain (AID 157). As to conditions: S. cerevisiae mec2-1 strain, at 50.0 µM, hits give high values. The procedure, abridged:
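mec2-1 yeast strain, carrying an alteration in DNA damage repair or cell cycle control, was exposed to compounds; growth inhibition was measured relative to vehicle-treated controls.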

Assay [3] can be described thus: NCI Yeast Anticancer Drug Screen. Data for the sgs1 mgt1 strain (AID 161).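 Also: 0% = growth of cultures given vehicle only.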 As to conditions: S. cerevisiae sgs1 mgt1 strain, at 50.0 µM, hits give high values. The method, boiled down:
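Growth of a repair-deficient yeast mutant was monitored after compound treatment and expressed as inhibition relative to vehicle-treated cultures.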

A short description of assay [4]: NCI Yeast Anticancer Drug Screen. Data for the cln2 rad14 strain (AID 165).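 Also: 0% = growth equal to vehicle treated cultures.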 The following applies: S. cerevisiae cln2 rad14 strain, at 50.0 µM, hits give high values. The procedure, abridged: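 Yeast carrying cln2 and rad14 alterations (cell cycle control and DNA damage repair) were exposed to compounds. Growth inhibition was measured against vehicle-treated controls.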

Assay [5] can be described thus: NCI Yeast Anticancer Drug Screen. Data for the bub3 strain (AID 167). The following applies: S. cerevisiae bub3 mutant strain, at 50.0 µM, hits give high values. The method, boiled down: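 Part of a panel of yeast mutants defective in DNA damage repair or cell cycle regulation. Each strain is grown with compound, and inhibition is calculated relative to solvent-treated cultures.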

A short description of assay [6]: NCI Yeast Anticancer Drug Screen. Data for the mlh1 rad18 strain (AID 175). The following applies: S. cerevisiae mlh1 rad18 strain growth inhibition; at 50.0 µM; hits give high values. The procedure, abridged:
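Growth inhibition of the yeast strain was measured after compound exposure and expressed relative to vehicle-treated controls. The strain carries defined defects in DNA damage repair.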

With `Cc1ccc(/C=N/NC(=O)Cc2cccc3ccccc23)cc1`, the growth inhibition is -1.75% in assay [1]; 13.4% in assay [2]; 32.9% in assay [3]; -10.9% in assay [4]; 17.1% in assay [5]; 21.1% in assay [6].

On to `CNC(=O)OCc1c(COC(=O)NC)c(-c2cccs2)n2c1CCC2`, for which the growth inhibition in assay [1] is 42%; in assay [2] it was 39.5%; in assay [3] it was 23.1%; in assay [4] it was 30.8%; in assay [5] it was 27.1%; in assay [6], 40.7%.

`CCOC(=O)N(C)Cc1ccc(Cl)cc1`: the growth inhibition in assay [1] is 5.75%; in assay [2], -1.1%; in assay [3] it was 1.25%; in assay [4], -26.2%; in assay [5], -11.8%; in assay [6] it was 21.4%.

In the case of `ClC1(Cl)CC1c1ccccc1` (stereo not given), the growth inhibition is 0.1% in assay [1]; 11.9% in assay [2]; 6.8% in assay [3]; -9.7% in assay [4]; 1.45% in assay [5]; 14.7% in assay [6].

In the case of `COC1(OC)CC2C(=O)N(Cc3ccccc3)C1C(S(=O)(=O)c1ccccc1)C2C(C)S(=O)(=O)c1ccccc1` (stereo not given), the growth inhibition in assay [1] is 14.1%; in assay [2] it was -0.55%; in assay [3], -24%; in assay [4] it was -35%; in assay [5] it was -26.7%; in assay [6] it was 5%.

As to `C=CCc1cc(C(=O)C(=O)c2cc(CC=C)c(OC(C)=O)c(OC)c2)cc(OC)c1OC(C)=O`, the growth inhibition was 3.2% in assay [1]; 6.75% in assay [2]; 6.45% in assay [3]; 6.8% in assay [4]; -5.85% in assay [5]; 8.25% in assay [6].

`Cc1ccc(F)c2[nH]c(-c3ccccc3)cc(=O)c12`: the growth inhibition was 14.9% in assay [1]; 3.45% in assay [2]; -1.2% in assay [3]; -5.95% in assay [4]; 8% in assay [5]; 12% in assay [6].

With `CC(=O)c1ccc(C2CCC[C@H]2c2ccc(C(C)=O)cc2)cc1` (stereo not given in full), the growth inhibition was 4.15% in assay [1]; -1.55% in assay [2]; 1.75% in assay [3]; -40.2% in assay [4]; 9.3% in assay [5]; -16.4% in assay [6].

`O=S1(=O)Cc2ccccc2O1`: the growth inhibition was 4.25% in assay [1]; 5.2% in assay [2]; 28.6% in assay [3]; -3.2% in assay [4]; -19% in assay [5]; 33% in assay [6].

In the case of `Cc1ccc(NC(=S)SCc2ccc(Cl)c(Cl)c2)cc1Br`, the growth inhibition was 29.3% in assay [1]; -6.45% in assay [2]; 10.2% in assay [3]; 15% in assay [4]; 0.3% in assay [5]; 13.8% in assay [6].

Regarding `CC(=O)OCC1OC(n2c(S)c(C#N)c(-c3ccccc3)c(C#N)c2=O)C(OC(C)=O)C(OC(C)=O)C1OC(C)=O` (stereo not given), the growth inhibition is 22.1% in assay [1]; 8.45% in assay [2]; -17.3% in assay [3]; -7.4% in assay [4]; -21.2% in assay [5]; -37.1% in assay [6].

As to `Cc1ccc(NCCN(C)C)c2c(=O)c3cccc(O)c3sc12`, the growth inhibition in assay [1] is 73.5% (active); in assay [2] it was 35.1%; in assay [3], 18.2%; in assay [4] it was 26.8%; in assay [5] it was 40.4%; in assay [6] it was 65%.

As to `CC1CCC(C(C)C)C2(C1)OC(CCl)CS2` (stereo not given), the growth inhibition in assay [1] was -0.35%; in assay [2] it was 14.7%; in assay [3], 7.8%; in assay [4], -18.1%; in assay [5] it was 26.9%; in assay [6], 1.95%.

Consider `C=C(C)[C@@H]1CC[C@]2(C)CC[C@]3(C)[C@H](CC[C@@H]4[C@@]5(C)CC[C@H](OC(=O)c6ccccc6)C(C)(C)[C@@H]5CC[C@]43C)[C@@H]12`, for which the growth inhibition in assay [1] is -7.6%; in assay [2], -16.6%; in assay [3] it was -26.4%; in assay [4], 2.9%; in assay [5], -0.65%; in assay [6], 0%.

Take `CC(=O)C1(O)CCC2C3CCC4CC(=O)CCC4(C)C3C(=O)CC21C` (stereo not given): the growth inhibition is 4.4% in assay [1]; -24.8% in assay [2]; 2.25% in assay [3]; 27.9% in assay [4]; 13.6% in assay [5]; -10.6% in assay [6].

In the case of `Cc1ccc(S(=O)(=O)OC2C3C4CCC5C3SC3C5C4C23)cc1` (stereo not given), the growth inhibition in assay [1] was -5.3%; in assay [2] it was -21.1%; in assay [3], -3.65%; in assay [4], 5.8%; in assay [5], 6.6%; in assay [6] it was 1.1%.

On to `COC(=O)C1=C(C)C=C(N2CCOCC2)C(C(=O)OC)C1c1ccccc1` (stereo not given), for which the growth inhibition in assay [1] was -0.85%; in assay [2], -16.2%; in assay [3], -11.4%; in assay [4], -3.1%; in assay [5], -1.55%; in assay [6], 9%.

On to `N/C(=N\c1nc(N)cc(N)n1)Nc1ccc(S(N)(=O)=O)cc1`, for which the growth inhibition in assay [1] was -15.2%; in assay [2], 4.25%; in assay [3], -6.25%; in assay [4] it was -32.2%; in assay [5], -5.6%; in assay [6], -4.15%.

Regarding `Cc1cc(=O)n(Cc2ccccc2)n1-c1ccccc1`, the growth inhibition in assay [1] is -11%; in assay [2], 12.8%; in assay [3], -0.4%; in assay [4] it was 9.4%; in assay [5], 1.2%; in assay [6], -17%.

`CCC(=O)c1cc(-c2ccccc2)nc2ccc(OC)cc12`: the growth inhibition in assay [1] is 2.6%; in assay [2], 1.2%; in assay [3] it was 11.5%; in assay [4], -23.4%; in assay [5], -12.2%; in assay [6], -24.4%.
